According to the supplement of paper PMC11732987, “Enantioselective OTUD7B fragment discovery through chemoproteomics screening and high-throughput optimisation” (Communications Chemistry, 2025):
Unmarked numbers belong to inactive results.

How the values were obtained:
Assay in all cases: log2 ratio of Biotin-Ahx-Ub-VS probe labelling (fragment/DMSO); higher = less target engagement (more negative = stronger competition), active = hit call of the paper (q ≤ 0.05, log2 ratio ≤ -1)
Settings in all cases: compound concentration: 200 uM; treatment time: 3 h
ALG13 = target: T1, ALG13 (UniProt Q9NP73)
T1 sequence (whole entry): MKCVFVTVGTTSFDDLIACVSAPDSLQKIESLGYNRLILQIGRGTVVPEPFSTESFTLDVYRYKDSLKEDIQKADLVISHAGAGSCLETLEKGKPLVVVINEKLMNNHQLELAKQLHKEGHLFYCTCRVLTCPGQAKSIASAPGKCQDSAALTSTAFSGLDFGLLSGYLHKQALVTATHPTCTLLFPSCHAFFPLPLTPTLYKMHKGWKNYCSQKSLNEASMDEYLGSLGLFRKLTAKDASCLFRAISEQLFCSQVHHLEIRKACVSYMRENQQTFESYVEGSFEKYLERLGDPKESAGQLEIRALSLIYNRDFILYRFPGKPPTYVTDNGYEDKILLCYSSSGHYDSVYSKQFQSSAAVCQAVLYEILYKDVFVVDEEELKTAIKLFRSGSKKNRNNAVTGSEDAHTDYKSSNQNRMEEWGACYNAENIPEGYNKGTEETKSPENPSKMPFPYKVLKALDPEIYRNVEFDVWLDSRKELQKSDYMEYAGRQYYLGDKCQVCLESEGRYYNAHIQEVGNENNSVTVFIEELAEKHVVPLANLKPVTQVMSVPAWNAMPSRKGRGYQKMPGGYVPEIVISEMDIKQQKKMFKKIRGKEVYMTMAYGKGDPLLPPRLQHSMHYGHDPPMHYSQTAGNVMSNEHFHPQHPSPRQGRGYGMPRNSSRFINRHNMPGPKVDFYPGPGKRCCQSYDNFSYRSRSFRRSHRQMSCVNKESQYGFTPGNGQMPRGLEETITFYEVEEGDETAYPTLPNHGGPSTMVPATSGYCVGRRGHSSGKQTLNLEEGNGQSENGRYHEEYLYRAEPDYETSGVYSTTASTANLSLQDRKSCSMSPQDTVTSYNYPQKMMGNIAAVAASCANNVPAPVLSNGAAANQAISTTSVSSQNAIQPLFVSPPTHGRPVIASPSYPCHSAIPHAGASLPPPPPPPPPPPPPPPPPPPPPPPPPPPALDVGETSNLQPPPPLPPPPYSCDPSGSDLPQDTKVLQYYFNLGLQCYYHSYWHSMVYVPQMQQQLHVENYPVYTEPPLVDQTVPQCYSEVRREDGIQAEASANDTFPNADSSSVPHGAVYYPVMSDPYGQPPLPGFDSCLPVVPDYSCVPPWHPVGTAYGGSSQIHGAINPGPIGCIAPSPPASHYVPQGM
Procedure, shortened: (§1)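 The table lists average log2 ratios of fragment over vehicle, from an unpaired t-test on global-median-normalised Spectronaut label-free quantities. Proteins with ≥2 unique peptides were used. Samples were HEK293T lysate (495 µg) treated in triplicate with fragment at 200 µM or vehicle for 3 h, then with Biotin-Ahx-Ub-VS (0.5 µM final) for 1 h, with labelled DUBs NeutrAvidin-enriched and run by diaPASEF LC-MS/MS.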

ATXN3 = ATXN3 (UniProt P54252)
Chain of ATXN3 (P54252 whole entry): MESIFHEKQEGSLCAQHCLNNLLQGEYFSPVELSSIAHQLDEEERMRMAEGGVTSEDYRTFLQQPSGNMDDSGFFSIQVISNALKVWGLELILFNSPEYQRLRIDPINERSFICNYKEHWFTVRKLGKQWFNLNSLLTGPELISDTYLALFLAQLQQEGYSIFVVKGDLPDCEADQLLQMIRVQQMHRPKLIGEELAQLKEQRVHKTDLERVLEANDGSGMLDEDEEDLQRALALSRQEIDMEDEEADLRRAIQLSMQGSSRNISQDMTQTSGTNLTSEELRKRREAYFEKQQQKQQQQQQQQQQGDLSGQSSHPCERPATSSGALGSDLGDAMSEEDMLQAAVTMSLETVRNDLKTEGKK
Procedure, shortened: as §1

BAP1 = target: T2, BAP1 (UniProt Q92560)
T2 sequence (whole entry): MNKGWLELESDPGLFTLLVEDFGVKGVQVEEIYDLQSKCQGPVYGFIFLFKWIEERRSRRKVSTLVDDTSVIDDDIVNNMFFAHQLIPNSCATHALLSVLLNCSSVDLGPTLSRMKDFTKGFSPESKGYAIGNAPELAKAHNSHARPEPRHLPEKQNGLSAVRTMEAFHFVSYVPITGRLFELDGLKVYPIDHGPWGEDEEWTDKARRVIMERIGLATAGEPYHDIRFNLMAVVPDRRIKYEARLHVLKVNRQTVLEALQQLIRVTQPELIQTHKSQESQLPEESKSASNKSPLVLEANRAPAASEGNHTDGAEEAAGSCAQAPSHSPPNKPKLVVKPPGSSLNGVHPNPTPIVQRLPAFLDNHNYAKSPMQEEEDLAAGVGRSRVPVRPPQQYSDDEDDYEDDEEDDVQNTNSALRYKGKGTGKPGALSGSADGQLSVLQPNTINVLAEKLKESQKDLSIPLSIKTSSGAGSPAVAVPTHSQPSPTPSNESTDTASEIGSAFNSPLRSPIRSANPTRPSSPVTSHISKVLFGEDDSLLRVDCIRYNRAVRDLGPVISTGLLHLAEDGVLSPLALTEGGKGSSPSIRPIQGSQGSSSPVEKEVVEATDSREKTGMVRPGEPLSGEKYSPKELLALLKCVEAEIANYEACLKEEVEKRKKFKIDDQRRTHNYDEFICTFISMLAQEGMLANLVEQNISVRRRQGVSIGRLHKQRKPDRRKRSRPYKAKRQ
Procedure, shortened: as §1

EIF3F = EIF3F (UniProt O00303)
Chain of EIF3F (O00303 whole entry): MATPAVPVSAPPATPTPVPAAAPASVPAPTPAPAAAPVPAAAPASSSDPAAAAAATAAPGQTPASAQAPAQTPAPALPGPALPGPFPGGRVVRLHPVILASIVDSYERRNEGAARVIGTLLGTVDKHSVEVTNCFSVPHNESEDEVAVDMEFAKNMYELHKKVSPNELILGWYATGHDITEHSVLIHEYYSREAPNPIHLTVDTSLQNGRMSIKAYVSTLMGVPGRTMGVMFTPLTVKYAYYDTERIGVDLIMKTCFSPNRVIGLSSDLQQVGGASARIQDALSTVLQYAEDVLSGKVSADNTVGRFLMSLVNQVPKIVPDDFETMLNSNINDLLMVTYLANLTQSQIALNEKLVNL
Procedure, shortened: as §1

EIF3H = EIF3H (UniProt O15372)
Chain of EIF3H (O15372 whole entry): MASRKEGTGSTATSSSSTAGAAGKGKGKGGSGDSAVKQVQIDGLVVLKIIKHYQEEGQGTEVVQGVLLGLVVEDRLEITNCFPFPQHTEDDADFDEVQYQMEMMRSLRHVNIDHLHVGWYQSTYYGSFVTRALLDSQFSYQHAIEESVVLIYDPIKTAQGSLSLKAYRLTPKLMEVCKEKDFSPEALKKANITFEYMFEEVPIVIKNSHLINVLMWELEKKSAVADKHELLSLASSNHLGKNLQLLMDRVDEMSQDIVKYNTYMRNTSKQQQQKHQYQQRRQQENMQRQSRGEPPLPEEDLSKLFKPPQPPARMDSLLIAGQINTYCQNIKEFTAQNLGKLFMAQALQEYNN
Procedure, shortened: as §1

FAM105A = target: T3, FAM105A (UniProt Q9NUU6)
T3 sequence (whole entry): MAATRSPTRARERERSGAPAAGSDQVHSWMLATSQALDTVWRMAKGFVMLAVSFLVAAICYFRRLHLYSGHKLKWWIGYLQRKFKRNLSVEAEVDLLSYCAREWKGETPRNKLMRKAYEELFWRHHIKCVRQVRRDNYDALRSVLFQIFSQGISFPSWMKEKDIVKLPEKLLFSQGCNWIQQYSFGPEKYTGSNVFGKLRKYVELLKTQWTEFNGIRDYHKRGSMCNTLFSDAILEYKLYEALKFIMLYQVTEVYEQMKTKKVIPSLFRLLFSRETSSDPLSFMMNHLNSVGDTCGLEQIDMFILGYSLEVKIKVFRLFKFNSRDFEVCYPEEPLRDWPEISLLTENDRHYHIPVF
Procedure, shortened: as §1

OTUB1 = OTUB1 (UniProt Q96FW1)
Chain of OTUB1 (Q96FW1 whole entry): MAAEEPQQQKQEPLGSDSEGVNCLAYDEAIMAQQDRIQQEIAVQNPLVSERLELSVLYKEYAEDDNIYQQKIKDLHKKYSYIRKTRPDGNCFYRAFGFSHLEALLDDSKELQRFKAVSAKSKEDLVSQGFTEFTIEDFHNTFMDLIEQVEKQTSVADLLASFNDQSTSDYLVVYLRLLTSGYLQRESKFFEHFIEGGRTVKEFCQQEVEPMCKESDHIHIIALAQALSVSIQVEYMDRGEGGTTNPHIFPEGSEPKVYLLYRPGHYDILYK
Procedure, shortened: as §1

OTUD4 = target: T4, OTUD4 (UniProt Q01804)
T4 sequence (whole entry): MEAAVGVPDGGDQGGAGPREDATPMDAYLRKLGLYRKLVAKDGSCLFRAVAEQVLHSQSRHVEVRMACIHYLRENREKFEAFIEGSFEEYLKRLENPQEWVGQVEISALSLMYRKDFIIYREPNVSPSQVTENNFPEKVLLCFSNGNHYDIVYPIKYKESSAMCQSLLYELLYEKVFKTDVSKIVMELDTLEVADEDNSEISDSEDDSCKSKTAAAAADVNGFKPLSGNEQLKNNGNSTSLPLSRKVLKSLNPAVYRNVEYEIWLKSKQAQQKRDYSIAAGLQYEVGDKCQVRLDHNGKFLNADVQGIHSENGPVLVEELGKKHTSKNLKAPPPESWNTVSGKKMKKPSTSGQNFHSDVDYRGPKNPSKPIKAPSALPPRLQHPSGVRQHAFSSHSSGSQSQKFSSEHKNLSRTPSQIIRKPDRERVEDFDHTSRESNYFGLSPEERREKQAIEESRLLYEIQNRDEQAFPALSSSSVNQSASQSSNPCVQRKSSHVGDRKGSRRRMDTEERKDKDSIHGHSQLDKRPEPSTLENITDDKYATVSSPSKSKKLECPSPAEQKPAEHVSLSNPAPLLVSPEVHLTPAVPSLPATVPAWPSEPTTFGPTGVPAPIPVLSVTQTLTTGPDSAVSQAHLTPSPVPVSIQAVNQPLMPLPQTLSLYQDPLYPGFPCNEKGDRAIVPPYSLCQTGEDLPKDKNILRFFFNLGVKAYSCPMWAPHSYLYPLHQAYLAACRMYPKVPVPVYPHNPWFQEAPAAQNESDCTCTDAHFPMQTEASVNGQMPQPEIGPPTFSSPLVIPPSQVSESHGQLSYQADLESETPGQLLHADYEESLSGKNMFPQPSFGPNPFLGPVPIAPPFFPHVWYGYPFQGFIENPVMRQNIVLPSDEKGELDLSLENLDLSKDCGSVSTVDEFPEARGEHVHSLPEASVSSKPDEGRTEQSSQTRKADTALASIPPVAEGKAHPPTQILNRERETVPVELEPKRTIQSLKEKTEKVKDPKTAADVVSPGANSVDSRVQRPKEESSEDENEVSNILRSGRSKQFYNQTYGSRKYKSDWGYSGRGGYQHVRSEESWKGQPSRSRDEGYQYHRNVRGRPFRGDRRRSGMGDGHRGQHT
Procedure, shortened: as §1

OTUD5 = target: T5, OTUD5 (UniProt Q96G74)
T5 sequence (whole entry): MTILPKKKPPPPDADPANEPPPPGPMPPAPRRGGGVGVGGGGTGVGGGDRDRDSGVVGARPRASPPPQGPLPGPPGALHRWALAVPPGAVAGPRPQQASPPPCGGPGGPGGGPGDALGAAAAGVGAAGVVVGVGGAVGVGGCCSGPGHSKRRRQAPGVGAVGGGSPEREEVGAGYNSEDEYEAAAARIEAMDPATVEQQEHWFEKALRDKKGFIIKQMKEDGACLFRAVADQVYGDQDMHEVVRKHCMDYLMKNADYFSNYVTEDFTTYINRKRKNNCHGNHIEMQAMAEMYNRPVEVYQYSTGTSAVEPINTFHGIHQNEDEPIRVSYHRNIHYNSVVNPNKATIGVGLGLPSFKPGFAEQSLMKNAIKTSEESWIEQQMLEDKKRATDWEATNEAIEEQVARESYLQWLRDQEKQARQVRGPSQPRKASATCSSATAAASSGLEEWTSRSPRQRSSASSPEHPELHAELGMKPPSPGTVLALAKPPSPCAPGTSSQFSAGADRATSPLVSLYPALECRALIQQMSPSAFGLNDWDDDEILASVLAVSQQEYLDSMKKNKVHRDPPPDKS
Procedure, shortened: as §1

SMILES	log2 ratio of Biotin-Ahx-Ub-VS probe labelling (ALG13)	log2 ratio of Biotin-Ahx-Ub-VS probe labelling (ATXN3)	log2 ratio of Biotin-Ahx-Ub-VS probe labelling (BAP1)	log2 ratio of Biotin-Ahx-Ub-VS probe labelling (EIF3F)	log2 ratio of Biotin-Ahx-Ub-VS probe labelling (EIF3H)	log2 ratio of Biotin-Ahx-Ub-VS probe labelling (FAM105A)	log2 ratio of Biotin-Ahx-Ub-VS probe labelling (OTUB1)	log2 ratio of Biotin-Ahx-Ub-VS probe labelling (OTUD4)	log2 ratio of Biotin-Ahx-Ub-VS probe labelling (OTUD5)
O=C(CCl)Nc1cc(Cl)ccc1C(=O)O	-0.0259	0.182	-0.0627	-0.053	-0.119	-0.0511	0.108	0.038	-0.156
O=C(CCl)N1CCC(OCc2ccccc2F)CC1	-0.0579	-0.708	-0.64	-0.319	-0.284	-0.178	-0.00851	-0.169	-0.0801
CN(CCC(O)c1ccc(Br)cc1)C(=O)CCl (centres undefined)	-0.222	-0.473	-2.04 (active)	-0.372	0.178	0.138	-0.231	-0.192	-0.354
Cl.Cn1ncc2c1CC(NC(=O)CCl)CC2 (centres undefined)	0.027	-0.0274	-1.1 (active)	-0.121	-0.266	0.307	-0.112	-0.464	0.000518
O=C(CCl)N1CCc2sccc2C1	-0.104	-0.969	-0.988	-0.211	-0.00567	-0.348	-0.126	-0.819	-0.923
Cl.Cn1c(CNC(=O)CCl)nc2cccnc21	0.0884	-0.424	-1.32 (active)	-0.0906	0.0923	-0.0642	-0.136	-0.388	-0.323
CS(=O)(=O)c1ccc(NC(=O)CCl)cc1	-0.729	-0.511	-4.05 (active)	-0.0107	0.14	-0.0733	-0.133	-0.368	-0.613
Cc1ccc(C(=O)NCCNC(=O)CCl)cc1	-0.0475	-0.159	-1.49 (active)	-0.13	-0.101	-0.349	-0.162	-0.371	-0.264
Cc1noc(N2CCN(C(=O)CCl)CC2)n1.Cl	-0.0651	-0.811	-0.867	0.106	-0.241	0.317	0.11	-0.163	-0.0833
Cl.O=C(CN1CCN(C(=O)CCl)CC1)Nc1ccc(F)cc1	-0.446	-0.144	-0.159	-0.203	0.305	-0.0798	0.137	0.146	-0.0696
Cl.O=C(CCl)NCCc1ncc(F)cc1F	0.103	-0.404	-1.21 (active)	-0.289	0.21	0.131	-0.111	-0.506	-0.474
Cc1cccc(C)c1NC(=O)CCl	0.022	-0.224	-3.62 (active)	-0.276	0.122	0.266	-0.261	-0.228	-0.42
Cc1noc(C)c1CNC(=O)CCl	-0.968	-0.884	-2.03 (active)	-0.561	0.0244	0.341	-0.618	-0.737	-0.764
CCN(Cc1ccc(C#N)cc1F)C(=O)CCl	0.0792	-1.1 (active)	-0.691	-0.201	0.0146	0.124	-0.377	-0.686	-0.653
O=C(CN1CCN(C(=O)CCl)CC1)Nc1cccc(F)c1	-0.606	-0.412	-0.967	-0.00546	0.149	0.21	-0.291	-0.422	-0.511
O=C(CCl)N[C@H]1CCS(=O)(=O)c2ccccc21	-0.0339	-0.224	-2.12 (active)	-0.052	0.251	-0.522	0.161	-1.08 (active)	-0.117
